Test results taken from PubChem BioAssay (NCATS).
Inconclusive results are not listed. Unmarked numbers belong to inactive results. Calls come from the whole dose curve; as a rule, active = well fitted inhibition curve with a large enough effect; inconclusive = small, poorly fitted or top-dose-only effect; inactive = flat fitted curve, though single readings scatter.

Biological target: Calcium and integrin-binding protein 1 (Homo sapiens) (UniProt Q99828)
Test: Primary qHTS for Identification of Calcium Integrin Binding Protein 1 (CIB1) Competitor (AID 1508620); note: top concentration of the series differs between compounds
Details: CIB1-GST / FITC-alphaIIb peptide fluorescence polarization; series mostly up to 57.7 µM; activity change, negative = inhibition: at the top concentration
In short: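 Fluorescence polarization competition: GST-tagged CIB1 (1 uM final) preincubated with compound 15 min at room temperature, then FITC-labelled alphaIIb peptide (100 nM final) added. After 15 min at room temperature, polarization read at Ex 480/Em 540.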
% is set by controls: 0 for no effect and ±100 for the full control effect.

Sequence of Calcium and integrin-binding protein 1 (Homo sapiens) (Q99828 whole entry, looked up): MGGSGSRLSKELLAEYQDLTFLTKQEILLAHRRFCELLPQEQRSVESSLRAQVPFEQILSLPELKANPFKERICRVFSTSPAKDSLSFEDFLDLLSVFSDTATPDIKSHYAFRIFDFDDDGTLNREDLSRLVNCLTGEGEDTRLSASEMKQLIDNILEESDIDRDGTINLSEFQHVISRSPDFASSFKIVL

Structure (SMILES)	activity change, negative = inhibition
CC(=O)O[C@@H]1C[C@@]23C[C@@]24CC[C@H](OC2OC[C@@H](O)[C@H](O)[C@H]2O)C(C)(C)[C@@H]4CC[C@H]3[C@]2(C)CC3OC4(C[C@@H](C)C3[C@@]12C)OCC1(C)OC14 (stereo partly drawn)	-2.72% [at 30.2 µM]
CC1(C)CCCC2(C)C3=C(C(=O)OC3O)C(O)CC12 (stereo not drawn)	1.86% [at 114 µM]
C=C1[C@H]2CC[C@]3(O)[C@@](CC[C@@H]4[C@](C)(C(=O)O)CCC[C@]43C)(C2)[C@H]1OC(=O)/C(C)=C\C	0.2%
O=C(/C=C/c1ccccc1)OCC1=CC[C@@H]2C(C(=O)O)=CO[C@@H](O[C@@H]3O[C@H](CO)[C@@H](O)[C@H](O)[C@H]3O)[C@H]12	0.537%
OC[C@H]1O[C@@H](Oc2cc(O)cc(/C=C/c3ccc(O)cc3)c2)[C@H](O)[C@@H](O)[C@@H]1O	2.33% [at 114 µM]
CC(=O)c1c(C)cc(O)cc1O[C@@H]1O[C@H](CO)[C@@H](O)[C@H](O)[C@H]1O	-0.555%
COc1ccccc1CC(C(=O)O)N(C)C(=O)c1ccccc1 (stereo not drawn)	1.66%
C[C@@H]1O[C@@H](O[C@H]2[C@H](OC(=O)[C@]34CCC(C)(C)C[C@H]3C3=CCC5[C@@]6(C)C[C@H](O)[C@H](O[C@@H]7O[C@H](CO[C@@H]8OC[C@H](O)[C@H](O)[C@H]8O)[C@@H](O)[C@H](O)[C@H]7O)C(C)(C)C6CC[C@@]5(C)[C@]3(C)C[C@H]4O)OC[C@@H](O)[C@@H]2O)[C@H](O)[C@H](O[C@@H]2OC[C@](O)(CO)[C@H]2O)[C@H]1O[C@@H]1OC[C@H](O)[C@H](O[C@@H]2OC[C@@H](O)[C@H](O)[C@H]2O)[C@H]1O (stereo partly drawn)	1.69% [at 12.4 µM]
